Measurements taken from PubChem BioAssay.
The source made the active and inactive calls.

Assays:
[1] = tested on: PRMT1 (protein arginine N-methyltransferase 1); test: PRMT1 binders on small-molecule microarrays, primary screen, biochemical, small-molecule microarray, 635 nm fluorescence (AID 1088); conditions: small-molecule microarray binding, higher = more signal;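 also: binding of Prmt1 protein to compounds spotted on small-molecule microarray slides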
[2] = yeast growth modulation, basal conditions, primary screen, YJM789 clinical isolate, OD600, 24 h (AID 1089);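 also: growth of clinical yeast isolate S. cerevisiae YJM 789 seeded 1000 cells per well; test concentration not given here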; conditions: S. cerevisiae YJM789 growth, higher = more signal, called active from +8 up or from −8 down
[3] = fission yeast growth modulation, primary screen, strain 972, OD600, 24 h, no modulator (AID 1090);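 also: basal condition with compound alone and no growth modifier present; test concentration not given here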; conditions: S. pombe 972 growth, higher = more signal, called active from +8 up or from −8 down
[4] = S. cerevisiae growth modulation with rapamycin, primary screen, strain BY4716, OD600, 96 h (AID 1091); conditions: higher = more signal, called active from +8 up or from −8 down; also: test concentration not given here
[5] = target: Torsin-1A-interacting protein 2 (Homo sapiens) (UniProt Q8NFQ8); test: LULL1 binders on small-molecule microarray, primary screen, cell lysate, human LULL1 lysate, 635/667 nm fluorescence (AID 1092); conditions: hLULL1 lysate binding, 635 nm fluorescence, higher = more signal;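 also: probe is lysate of COS7 cells overexpressing human LULL1; score merges per-feature 667 nm fluorescence with signal-to-noise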
[6] = E. coli growth modulation, two-sided OD650, primary screen, E. coli filamentation project, strain DRC41, 24 h (AID 1093); conditions: OD650, 24 h, higher = more signal, called active from +8 up or from −8 down;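 also: MC1000 strain lacking acrAB efflux and sulA so SOS filamentation is blocked; test concentration not given here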
[7] = small-molecule microarray binders of probe aLefty2, primary screen, biochemical, biotinylated probe, 635/667 nm fluorescence (AID 1094); conditions: higher = more signal;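 also: score merges spot fluorescence near 667 nm with spot signal-to-noise ratio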
[8] = tested on: Noggin (protein binding on small-molecule microarray); test: Noggin binders on small-molecule microarray, primary screen, biochemical, 635/667 nm fluorescence (AID 1095); conditions: 635 nm fluorescence, higher = more signal;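 also: score merges 667 nm feature fluorescence with signal to noise over triplicate slides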
[9] = target: Neurogenic locus notch homolog protein 3 (Homo sapiens) (UniProt Q9UM47); test: NOTCH3 binders on small-molecule microarray, primary screen, biochemical, 635/667 nm fluorescence (AID 1096); conditions: NOTCH3 binding, 635 nm fluorescence, higher = more signal
[10] = small-molecule microarray binders of probe aEGFR, primary screen, biochemical, biotinylated probe, 635/667 nm fluorescence (AID 1097); conditions: higher = more signal;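 also: probe is a biotinylated anti-EGFR antibody binding compounds printed on slides; score combines fluorescence near 667 nm and signal to noise of each spot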
[11] = tested on: Plasmodium falciparum Sir2 (PF13_0152, Sir2A); test: pfSir2 binders on small-molecule microarrays, primary screen, biochemical, small-molecule microarray, 635 nm fluorescence (AID 1098); conditions: small-molecule microarray binding, fluorescence 635 nm; higher = more signal;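 also: score merges spot fluorescence intensity with its signal-to-noise ratio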
[12] = small-molecule microarray binders of probe aDKK1, primary screen, biochemical, biotinylated probe, 635/667 nm fluorescence (AID 1099); conditions: higher = more signal;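 also: score merges 667nm spot fluorescence with signal to noise across triplicate slides; reference of the scale not given here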
[13] = small-molecule microarray binders of probe aCHRDL2, primary screen, biochemical, biotinylated probe, 635/667 nm fluorescence (AID 1100); conditions: higher = more signal
[14] = splicing luciferase reporter signal modulators, primary screen, spliceosome inhibition project, cell-based, HEK293, splice +/- reporter (AID 1101); conditions: luminescence, 24 h, higher = more signal, called active from +8 up or from −8 down;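 also: HEK293 cells carrying a splicing-competent luciferase reporter gene; test concentration not given here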
[15] = target: Fibroblast growth factor 10 (Homo sapiens) (UniProt O15520); test: FGF10 binders on small-molecule microarrays, primary screen, biochemical, small-molecule microarray, 635 nm fluorescence (AID 1102); conditions: FGF10 binding, fluorescence 635 nm, higher = more signal
[16] = tested on: glycogen synthase kinase-3 (GSK3A per assay name; protocol says GSK3B); test: GSK3 binders on small-molecule microarrays, primary screen, biochemical, small-molecule microarray, 635 nm fluorescence, GSK3A (AID 1103); conditions: small-molecule microarray binding, fluorescence 635 nm; higher = more signal; also: the record names both GSK3A and GSK3B
[17] = target: Epidermal growth factor receptor (Homo sapiens) (UniProt P00533); test: EGFR binders on small-molecule microarrays, primary screen, biochemical, small-molecule microarray, 635 nm fluorescence (AID 1104); conditions: EGFR binding, higher = more signal;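 also: score merges 667 nm emission intensity with spot signal to noise over triplicate slides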
[18] = target: Follistatin-related protein 3 (Homo sapiens) (UniProt O95633); test: FSTL3 binders on small-molecule microarrays, primary screen, biochemical, small-molecule microarray, 635 nm fluorescence (AID 1105); conditions: FSTL3 binding, higher = more signal;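 also: score merges emission near 667 nm and signal to noise per printed spot across three slides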
[19] = target: Dickkopf-related protein 1 (Homo sapiens) (UniProt O94907); test: DKK1 binders on small-molecule microarrays, primary screen, biochemical, small-molecule microarray, 635 nm fluorescence scan (AID 1106); conditions: DKK1 binding, higher = more signal;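 also: score merges emission near 667 nm with signal to noise over three replicate slides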
[20] = tested on: Inhibin beta A chain (activin A); test: INHBA (activin A) binders on microarrays, primary screen, biochemical, small-molecule microarray, 635 nm fluorescence scan (AID 1107); conditions: small-molecule microarray binding, higher = more signal;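 also: mouse activin A protein probed at 4.33 µg/mL on printed slides; score merges bound-protein fluorescence near 667 nm with spot signal-to-noise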

Chain of Torsin-1A-interacting protein 2 (Homo sapiens) (Q8NFQ8 whole entry, looked up): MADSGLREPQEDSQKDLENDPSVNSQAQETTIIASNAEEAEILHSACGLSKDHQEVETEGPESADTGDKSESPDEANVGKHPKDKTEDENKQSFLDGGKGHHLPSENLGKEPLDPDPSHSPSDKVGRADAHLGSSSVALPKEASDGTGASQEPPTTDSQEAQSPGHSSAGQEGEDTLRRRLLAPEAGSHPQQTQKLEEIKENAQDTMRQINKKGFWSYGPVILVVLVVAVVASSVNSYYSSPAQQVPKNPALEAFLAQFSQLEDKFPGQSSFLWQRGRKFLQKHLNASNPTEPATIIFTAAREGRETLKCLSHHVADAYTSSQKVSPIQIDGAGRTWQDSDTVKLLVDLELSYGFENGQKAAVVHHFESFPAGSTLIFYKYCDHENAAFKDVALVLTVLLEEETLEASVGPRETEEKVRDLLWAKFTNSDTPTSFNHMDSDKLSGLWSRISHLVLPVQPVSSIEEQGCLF
Chain of Fibroblast growth factor 10 (Homo sapiens) (O15520 whole entry, looked up): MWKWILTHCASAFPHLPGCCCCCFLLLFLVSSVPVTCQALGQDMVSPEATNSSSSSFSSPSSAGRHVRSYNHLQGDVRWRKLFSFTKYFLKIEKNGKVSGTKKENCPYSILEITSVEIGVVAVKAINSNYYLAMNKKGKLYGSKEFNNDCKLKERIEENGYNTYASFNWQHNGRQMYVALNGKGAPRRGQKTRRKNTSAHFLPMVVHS
Chain of Neurogenic locus notch homolog protein 3 (Homo sapiens) (Q9UM47 whole entry, looked up): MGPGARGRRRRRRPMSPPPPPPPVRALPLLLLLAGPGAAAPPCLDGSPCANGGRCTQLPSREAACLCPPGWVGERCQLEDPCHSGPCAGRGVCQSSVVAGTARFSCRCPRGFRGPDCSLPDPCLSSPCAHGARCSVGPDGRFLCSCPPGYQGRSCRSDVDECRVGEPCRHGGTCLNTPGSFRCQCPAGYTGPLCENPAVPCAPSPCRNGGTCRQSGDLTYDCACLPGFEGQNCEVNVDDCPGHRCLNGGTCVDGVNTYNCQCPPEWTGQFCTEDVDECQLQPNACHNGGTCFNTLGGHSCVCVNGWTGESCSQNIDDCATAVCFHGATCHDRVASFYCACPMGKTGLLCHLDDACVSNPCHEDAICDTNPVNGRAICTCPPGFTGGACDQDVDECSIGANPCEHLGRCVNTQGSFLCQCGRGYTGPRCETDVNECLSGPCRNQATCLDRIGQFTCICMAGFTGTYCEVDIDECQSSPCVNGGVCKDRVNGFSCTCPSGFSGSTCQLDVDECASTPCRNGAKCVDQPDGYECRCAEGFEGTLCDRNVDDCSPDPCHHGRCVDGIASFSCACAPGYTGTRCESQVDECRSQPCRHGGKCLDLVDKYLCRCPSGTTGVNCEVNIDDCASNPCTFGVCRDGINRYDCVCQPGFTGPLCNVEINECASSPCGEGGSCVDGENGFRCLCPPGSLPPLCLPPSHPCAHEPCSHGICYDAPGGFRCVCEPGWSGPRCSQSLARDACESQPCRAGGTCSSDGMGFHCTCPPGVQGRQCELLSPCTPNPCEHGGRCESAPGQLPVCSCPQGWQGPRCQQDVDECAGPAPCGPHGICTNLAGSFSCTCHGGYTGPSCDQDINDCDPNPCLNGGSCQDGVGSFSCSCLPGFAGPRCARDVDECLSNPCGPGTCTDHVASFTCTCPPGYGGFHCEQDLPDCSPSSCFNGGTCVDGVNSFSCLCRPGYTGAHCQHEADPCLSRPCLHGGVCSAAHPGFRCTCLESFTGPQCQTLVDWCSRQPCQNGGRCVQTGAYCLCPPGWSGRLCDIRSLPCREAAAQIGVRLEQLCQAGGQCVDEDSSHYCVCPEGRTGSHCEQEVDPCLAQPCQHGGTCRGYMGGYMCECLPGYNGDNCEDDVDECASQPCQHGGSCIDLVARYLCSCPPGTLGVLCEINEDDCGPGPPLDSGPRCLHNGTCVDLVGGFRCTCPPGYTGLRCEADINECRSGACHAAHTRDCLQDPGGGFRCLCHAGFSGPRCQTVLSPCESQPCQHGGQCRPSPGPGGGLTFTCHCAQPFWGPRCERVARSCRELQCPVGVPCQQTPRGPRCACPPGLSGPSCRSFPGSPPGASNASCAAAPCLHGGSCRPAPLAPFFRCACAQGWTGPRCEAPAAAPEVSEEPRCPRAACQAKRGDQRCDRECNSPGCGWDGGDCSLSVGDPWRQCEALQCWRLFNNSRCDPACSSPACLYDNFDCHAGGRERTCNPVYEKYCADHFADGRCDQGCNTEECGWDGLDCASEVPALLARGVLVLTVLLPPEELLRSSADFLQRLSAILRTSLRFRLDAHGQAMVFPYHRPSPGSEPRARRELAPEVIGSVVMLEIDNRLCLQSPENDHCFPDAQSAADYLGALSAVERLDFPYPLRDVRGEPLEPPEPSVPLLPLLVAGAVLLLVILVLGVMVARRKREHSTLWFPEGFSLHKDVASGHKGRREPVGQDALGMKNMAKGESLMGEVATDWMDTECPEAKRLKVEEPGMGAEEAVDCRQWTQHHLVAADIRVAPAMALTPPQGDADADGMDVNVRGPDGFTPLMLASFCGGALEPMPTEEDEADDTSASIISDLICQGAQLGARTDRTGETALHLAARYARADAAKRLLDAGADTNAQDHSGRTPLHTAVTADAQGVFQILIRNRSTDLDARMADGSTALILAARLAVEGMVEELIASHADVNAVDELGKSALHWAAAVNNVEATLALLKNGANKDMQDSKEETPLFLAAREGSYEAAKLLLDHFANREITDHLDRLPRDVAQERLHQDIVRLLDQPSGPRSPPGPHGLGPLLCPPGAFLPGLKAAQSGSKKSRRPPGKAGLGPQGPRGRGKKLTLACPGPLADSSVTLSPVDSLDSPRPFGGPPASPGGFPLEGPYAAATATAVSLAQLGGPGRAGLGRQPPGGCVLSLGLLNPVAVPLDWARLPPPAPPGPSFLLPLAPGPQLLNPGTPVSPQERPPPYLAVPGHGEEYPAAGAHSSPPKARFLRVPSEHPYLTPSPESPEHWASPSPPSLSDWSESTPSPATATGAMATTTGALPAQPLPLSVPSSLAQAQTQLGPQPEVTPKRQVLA
Chain of Follistatin-related protein 3 (Homo sapiens) (O95633 whole entry, looked up): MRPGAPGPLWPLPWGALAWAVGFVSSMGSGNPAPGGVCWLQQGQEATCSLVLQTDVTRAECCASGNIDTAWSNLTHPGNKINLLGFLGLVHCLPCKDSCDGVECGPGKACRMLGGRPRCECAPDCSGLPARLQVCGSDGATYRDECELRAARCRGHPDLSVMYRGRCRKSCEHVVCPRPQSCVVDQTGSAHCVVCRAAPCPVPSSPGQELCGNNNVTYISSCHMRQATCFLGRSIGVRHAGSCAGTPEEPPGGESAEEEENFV
Chain of Dickkopf-related protein 1 (Homo sapiens) (O94907 whole entry, looked up): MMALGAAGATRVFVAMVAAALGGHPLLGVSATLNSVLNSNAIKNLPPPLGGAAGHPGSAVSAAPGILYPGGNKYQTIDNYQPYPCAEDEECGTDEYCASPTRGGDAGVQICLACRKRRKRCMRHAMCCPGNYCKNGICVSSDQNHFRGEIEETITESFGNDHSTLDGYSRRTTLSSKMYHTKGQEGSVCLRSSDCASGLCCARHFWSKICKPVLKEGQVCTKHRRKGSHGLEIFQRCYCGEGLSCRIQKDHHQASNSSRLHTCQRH
Chain of Epidermal growth factor receptor (Homo sapiens) (P00533 whole entry, looked up): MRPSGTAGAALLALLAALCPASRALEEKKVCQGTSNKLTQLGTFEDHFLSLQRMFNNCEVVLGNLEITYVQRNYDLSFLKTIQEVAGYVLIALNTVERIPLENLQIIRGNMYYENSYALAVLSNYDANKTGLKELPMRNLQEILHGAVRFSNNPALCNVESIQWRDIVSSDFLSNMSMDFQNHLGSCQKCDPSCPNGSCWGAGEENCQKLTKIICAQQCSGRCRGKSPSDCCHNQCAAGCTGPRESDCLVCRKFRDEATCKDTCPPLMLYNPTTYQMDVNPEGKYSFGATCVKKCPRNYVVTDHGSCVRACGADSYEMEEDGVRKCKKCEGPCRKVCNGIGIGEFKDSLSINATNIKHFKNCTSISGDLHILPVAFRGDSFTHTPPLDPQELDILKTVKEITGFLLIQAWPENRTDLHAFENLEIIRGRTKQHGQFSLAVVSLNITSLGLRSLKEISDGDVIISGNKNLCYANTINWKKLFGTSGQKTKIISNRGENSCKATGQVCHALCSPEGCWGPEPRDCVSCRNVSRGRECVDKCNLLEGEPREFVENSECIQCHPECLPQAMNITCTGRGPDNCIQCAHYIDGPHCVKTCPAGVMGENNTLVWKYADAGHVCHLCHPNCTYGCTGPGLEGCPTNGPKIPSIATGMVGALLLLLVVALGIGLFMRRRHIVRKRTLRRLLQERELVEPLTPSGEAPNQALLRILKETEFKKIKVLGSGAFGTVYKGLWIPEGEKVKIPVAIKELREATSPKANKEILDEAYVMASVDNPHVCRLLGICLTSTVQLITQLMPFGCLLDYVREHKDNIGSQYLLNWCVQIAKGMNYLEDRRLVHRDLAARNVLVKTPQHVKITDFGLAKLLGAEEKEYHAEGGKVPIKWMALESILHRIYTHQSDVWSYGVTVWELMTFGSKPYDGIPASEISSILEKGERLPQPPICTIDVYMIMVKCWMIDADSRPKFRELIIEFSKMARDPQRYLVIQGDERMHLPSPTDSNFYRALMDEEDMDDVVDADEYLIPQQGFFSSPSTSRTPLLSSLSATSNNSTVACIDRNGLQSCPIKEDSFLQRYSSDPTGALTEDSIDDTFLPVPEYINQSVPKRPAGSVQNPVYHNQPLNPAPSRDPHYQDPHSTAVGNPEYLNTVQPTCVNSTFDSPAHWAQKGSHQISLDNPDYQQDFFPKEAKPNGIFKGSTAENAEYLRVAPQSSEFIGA

Compound | composite z-score [1] | z-score [2] | z-score [3] | z-score [4] | composite z-score [5] | z-score [6] | composite z-score [7] | composite z-score [8] | composite z-score [9] | composite z-score [10] | composite z-score [11] | composite z-score [12] | composite z-score [13] | z-score [14] | composite z-score [15] | composite z-score [16] | composite z-score [17] | composite z-score [18] | composite z-score [19] | composite z-score [20]
COCCOC(=O)N1C(=O)[C@@]2(c3cc(C#CCC(C(=O)OC)C(=O)OC)ccc31)[C@H](C(N)=O)[C@H]1C(=O)O[C@H](c3ccccc3)[C@H](c3ccccc3)N1[C@@H]2c1ccc(OCCO)cc1 | 1.53 | 2.23 (inactive) | 2.01 (inactive) | 6.44 (inactive) | 2.77 | -0.55 (inactive) | 0.0139 | 0.813 | 1.08 | -0.0245 | 1.13 | 0.271 | 0.25 | -0.517 (inactive) | 1.11 | 1.31 | 0.776 | 1.01 | 0.614 | 0.444
CCCCCCc1nc(-c2ccc(OC)nc2)cc2c1[Si](C(C)C)(C(C)C)OC2 | -0.741 | -0.1 (inactive) | -0.283 (inactive) | -0.218 (inactive) | -0.342 | -0.647 (inactive) | -0.143 | -0.374 | -0.123 | -0.24 | 0.0342 | -0.251 | -0.037 | -0.589 (inactive) | -0.322 | -0.574 | -0.459 | -0.351 | -0.329 | 0.96
CC1(C)OC[C@@]23C=C(Br)[C@@H](C[C@H]12)[C@@]1(CO1)C3=O | -0.0986 | 0.409 (inactive) | -1.24 (inactive) | 0.125 (inactive) | -0.202 | -0.665 (inactive) | -0.153 | 0.232 | 0.378 | -0.109 | 0.0908 | -0.123 | -0.567 | 0.0884 (inactive) | 0.447 | 0.691 | 0.376 | 0.564 | 0.356 | 0.174
CCCC[C@@H]1C[C@H]1[C@@H](NC(=O)c1ccc(C(F)(F)F)cc1)c1ccc(C(=O)OC)cc1 | 0.715 | 0.119 (inactive) | -3.29 (inactive) | -0.898 (inactive) | 0.888 | 0.255 (inactive) | 0.293 | 0.747 | 0.812 | 0.695 | 0.234 | 0.172 | 0.158 | -1.22 (inactive) | 0.743 | 0.352 | 0.6 | 1.09 | 0.583 | 1.32
CN(C)CCCC[C@@H]1NC(=O)[C@H]2C[C@@H](C(=O)O)[C@@H](c3cccc(OCCO)c3)N2C1=O | 1.4 | -0.733 (inactive) | -1.36 (inactive) | 0.102 (inactive) | 2.1 | 0.579 (inactive) | 0.495 | 1.19 | 0.87 | 0.169 | 1.67 | 0.696 | 0.555 | -0.348 (inactive) | 0.702 | 1.14 | 0.258 | 0.666 | 0.969 | 0.658
CCCCC(O)C1C=CC2C(=O)NC(=O)C2N1Nc1ccc(Cl)cc1Cl (stereo not given) | -0.338 | -25.2 (active) | -8.47 (active) | -1.58 (inactive) | 2.28 | -1.55 (inactive) | 0.259 | -0.314 | 0.303 | -0.0232 | 0.976 | 0.635 | 1.03 | -0.167 (inactive) | 0.228 | -0.104 | -0.429 | -0.125 | -0.8 | 0.979
O=C(NCCO)C1=C[C@H](Oc2ccccc2I)[C@@H](O)[C@H](NCc2ccc(F)cc2)C1 | 0.517 | 0.0567 (inactive) | -20.5 (active) | -0.455 (inactive) | -0.992 | -0.909 (inactive) | -0.212 | 1.66 | -0.0545 | -0.202 | -1.55 | -0.472 | -0.552 | -0.635 (inactive) | 1.61 | -0.814 | -0.201 | -1.52 | 1.19 | -2.01
COCCOC(=O)N1C(=O)[C@@]2(c3cc(C#CCCO)ccc31)[C@H](C(=O)N1CCc3cc(OC)c(OC)cc3C1)[C@H]1C(=O)O[C@H](c3ccccc3)[C@H](c3ccccc3)N1[C@@H]2c1ccccc1OCCO | 1.55 | 2.65 (inactive) | 1.65 (inactive) | 3.88 (inactive) | 2.81 | 0.156 (inactive) | -0.0159 | 1.81 | 1.1 | -0.0564 | 1.64 | -0.232 | 0.0036 | -0.961 (inactive) | 1.42 | 1.29 | 0.861 | 1.32 | 0.35 | 0.748
CC(C)C[C@@H]1NC(=O)[C@@]23C(=O)N[C@@H](Cc4ccccc4)C2[C@H](C)[C@@]2(C)O[C@H]2C3/C=C/C/C=C\CNC(=O)[C@@H](CC(C)C)NC1=O (stereo not given in full) | 1.55 | -0.652 (inactive) | -17.9 (active) | 0.241 (inactive) | 2.16 | -0.313 (inactive) | -0.184 | 0.914 | 0.895 | -0.0814 | 0.331 | -0.299 | -0.496 | -0.958 (inactive) | 0.37 | 0.193 | 0.367 | 1.1 | 0.511 | 0.904
C[N+](C)(C)CCCC[C@@H]1NC(=O)[C@H]2C[C@@H](C(=O)NCCCCCNC(=O)CS)[C@@H](c3ccc(O)cc3)N2C1=O | 0.808 | -4.72 (inactive) | -0.839 (inactive) | -0.554 (inactive) | 1.91 | 1.42 (inactive) | -0.134 | 0.212 | 0.58 | -0.0583 | 1.43 | -0.0443 | 0.161 | -0.744 (inactive) | 0.499 | 0.57 | 0.0872 | -0.0399 | 0.312 | 0.425
